In the library only some 1.3% were active in any assay of this set; here they are far more common.
BCLXL inh: inhibitors of human Bcl-xL, primary screen, biochemical, fluorescence polarization, HTS; Bcl-2-like protein 1 (Homo sapiens), Q07817; GST-Bcl-xL / FITC-Bim BH3 peptide fluorescence polarization; inhibition, % at 10.9 µM; hit rate 0.7% among 320,000;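 active = inhibition above the mean of all tested compounds plus 3 SD, cutoff set per campaign, cut at about 30% in these data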;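 note: 0% = DMSO wells and 100% = unlabeled Bim-BH3 peptide competitor; inhibitors lower millipolarization by displacing the labeled peptide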
eLon inh: inhibitors of E. coli Lon protease, primary screen, biochemical, fluorescence polarization. purified E. coli Lon protease. inhibition, % at 7.94 µM. hit rate 0.42% among 360,000; in the data active = inhibition above about 13%, passing the limit was not always enough;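 note: 0% = enzyme with probe and DMSO and 100% = no enzyme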
GLD-1 RNA inh: GLD-1/TGE RNA complex disruptors, primary screen, biochemical, fluorescence polarization. hit rate 0.44% among 320,000. inhibition, % at 5.96 µM. AID 2280, 2010. purified GLD-1 + fluorescein TGE RNA;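 active = percent inhibition above a per-plate cutoff, the plate mean of test compounds plus 3 SD, cut at about 30% in these data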;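 note: 0% = DMSO wells with GLD-1 and probe and 100% = wells lacking GLD-1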
EBV gp42 block: Epstein-Barr virus gp42 inhibitors, primary screen, biochemical, uHTS, fluorescence polarization | hit rate 0.42% among 220,000 | inhibition, % (tested at 21.74 µM) | Fluorescence polarization binding assay, mP read-out; in the data active = inhibition above about 50%
MEX-5 binding: MEX-5 zinc finger RNA-binding disruptors – biochemical, C. elegans, fluorescence polarization, MLPCN library, primary screen | Zinc finger protein mex-5 (Caenorhabditis elegans), Q9XUB2 | MEX-5/FITC-TCR2 RNA binding; hits give low values | activity score (negative = inhibition of binding), % at 10 µM | hit rate 0.38% among 300,000;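 active = inhibition past about -25% in most replicates, and total fluorescence under double the plate's negative control median, limit read from the data; inconclusive = replicates evenly split on the limit, or fluorescence at least double controls; inactive = too little inhibition in most replicates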;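 note: 0% = DMSO and -100% = 5 µM competing unlabeled TCR2 RNA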
Target sequence (Q9XUB2 whole entry, looked up): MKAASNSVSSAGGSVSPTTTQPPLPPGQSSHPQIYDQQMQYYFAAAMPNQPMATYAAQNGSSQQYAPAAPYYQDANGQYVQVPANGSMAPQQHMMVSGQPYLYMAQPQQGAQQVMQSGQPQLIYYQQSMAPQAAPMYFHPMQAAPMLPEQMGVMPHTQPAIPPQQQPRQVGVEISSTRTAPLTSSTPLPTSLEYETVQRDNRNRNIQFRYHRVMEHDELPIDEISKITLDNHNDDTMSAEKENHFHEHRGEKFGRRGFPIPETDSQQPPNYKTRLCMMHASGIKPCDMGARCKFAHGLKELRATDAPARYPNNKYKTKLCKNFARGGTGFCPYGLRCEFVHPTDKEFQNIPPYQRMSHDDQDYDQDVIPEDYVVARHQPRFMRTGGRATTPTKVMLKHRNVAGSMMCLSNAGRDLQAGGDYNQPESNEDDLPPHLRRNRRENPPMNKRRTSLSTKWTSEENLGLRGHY
* hit, by the source's call; ? = inconclusive; / = no result given.

SMILES | BCLXL inh | eLon inh | GLD-1 RNA inh | EBV gp42 block | MEX-5 binding
COCCN(C(=O)COC(=O)c1cc2c(s1)CCC2)c1c(N)n(Cc2ccccc2)c(=O)[nH]c1=O | 32* | -11 | 3 | / | -11
CCOC(=O)c1cnc2c(ccc3ccccc32)c1NCCCN(C)C | 7 | -6 | 2 | / | -1
Nc1nc(-c2ccco2)c(-c2ccco2)s1 | 18 | 2 | 2 | -13 | -1
CCN(CC(=O)Nc1ccc(OC)cc1)C(=O)c1ccc2[nH]c3c(c2c1)CC(C)CC3 (stereo unspecified) | -9 | -4 | 8 | / | /
Cc1ccc2ccc(C3C(=O)c4ccccc4C3=O)nc2c1 | 4 | -14 | 5 | / | -41*
CC1CCC(NC(=O)C2CCC(CNS(=O)(=O)c3ccc4c(c3)C(C)(C)C(=O)N4C)CC2)CC1 (stereo unspecified) | / | -5 | / | / | /
O=C(COC(=O)c1ccc(O)cc1)Nc1ncc(Cl)cc1Cl | 15 | 5 | 7 | 8 | 1
Cc1n[nH]c(=O)nc1N/N=C/c1ccc(O)c([N+](=O)[O-])c1 | 3 | -3 | 7 | -16 | -28*
CN1/C(=C\C=N\NC(=O)c2ccc(O)cc2)C(C)(C)c2ccccc21 | 39* | 13 | 32* | -7 | 5
CN1/C(=C\C=N\NC(=O)c2cccnc2)C(C)(C)c2ccccc21 | 6 | 0 | 7 | -20 | -2
C[C@H](CO)N1C[C@H](C)[C@@H](CN(C)C(=O)Nc2ccc3c(c2)OCO3)Oc2c(NS(=O)(=O)c3ccc(F)cc3)cccc2C1=O | / | 2 | 0 | / | /
COc1ccc(NC(=O)c2sc3nc(-c4cccnc4)ccc3c2N)cc1OC | 48* | -135 | 13 | -44 | ?
CC1=CC(C)C2(COC(=O)Nc3ccccc3)COC(C)C1C2C (stereo unspecified) | -1 | 4 | -2 | -15 | -4
Cc1ccnc(N=O)c1 | / | -2 | / | / | /
C[C@H](CO)N1C[C@H](C)[C@@H](CN(C)S(=O)(=O)c2cn(C)cn2)Oc2c(NS(=O)(=O)c3cccs3)cccc2C1=O | / | -1 | -2 | / | /
Cc1ccc(/C=C/C(=O)O)cc1S(=O)(=O)N1CCCCC1 | 1 | -8 | 2 | -19 | -30*
C=CCNC(=S)Nc1cc(Cl)ccc1OC | 5 | 2 | 4 | -13 | -40*
N#Cc1c2n(c3c(-c4ccccc4)ncnc13)CCC2 | 3 | -13 | 3 | 2 | 0
CCOc1ncccc1C(=O)OCC(=O)c1cccc(Br)c1 | 7 | 11 | 1 | -8 | 0
Cc1ccc(/C=C2\Oc3cc(OC(=O)N4CCOCC4)ccc3C2=O)cc1 | 5 | -12 | 8 | -1 | 1
Cc1cccc(C)c1-n1nnnc1C(c1ccnc2ccccc12)N(C)Cc1ccc(Cl)c(Cl)c1 (stereo unspecified) | / | -2 | / | / | /
CCC(CC)C(=O)N(C)c1c(C)nc2c(OCc3ccc(Cl)cc3Cl)cccn12 | / | -10 | / | / | /
c1cc(C(c2nnnn2C2CCCCC2)N2CCN3CCCC3C2)ccn1 (stereo unspecified) | 37* | 7 | 28 | 6 | -5
Oc1[nH]c2ccccc2c1N=Nc1ccccc1 | 41* | 0 | 70* | 101* | -42*
COc1ccc(COC(=O)C2CCN(C(=O)c3ccc(Cl)cc3)CC2)cc1F | 0 | -7 | 3 | / | /
SMILES | BCLXL inh | eLon inh | GLD-1 RNA inh | EBV gp42 block | MEX-5 binding
O=C(CN1CCCC1)Nc1cccc(Cl)c1 | 0 | -7 | -2 | / | -3
CN(C)c1ccc(/C=c2/sc3n(c2=O)NC2(c4ccccc4)N(C)C(=O)N(C)C2(c2ccccc2)N=3)cc1 (stereo unspecified) | 1 | / | -3 | 50* | 1
O=C1c2sc3nc4n(c(=O)c3c2CCC1Br)CCCCC4 (stereo unspecified) | 30* | -3 | 1 | 2 | 0
O=C1CCCC2=C1C(c1ccc(O)c(O)c1)c1c(ccc3ncccc13)N2 (stereo unspecified) | 36* | 9 | 1 | 7 | -9
CCCCC1=CC2=C(c3ccco3)C(=O)C(C)(OC(=O)c3ccc(OC)cc3)C(=O)C2=CN1C1CCCC1 (stereo unspecified) | 112* | / | 92* | / | -29*
O=C(O)c1cc(Cl)c2c(c1)[C@@H]1C=CC[C@@H]1[C@H](c1ccc(S(=O)(=O)N3CCOCC3)cc1)N2 | 40* | 9 | 15 | -11 | -26*
O=C1NC(=S)S/C1=C/c1ccc(N2CCOCC2)o1 | 47* | -3 | 12 | 6 | ?
COCCCN=C(c1ccco1)n1c(=S)nc(-c2ccco2)n(CCCOC)c1=S | 15 | -5 | 8 | -1 | -3
